Among the data in PubChem BioAssay are z-score and composite z-score values, retold here.

The nature of assay [1]: optical density shifts of acrAB sulA E. coli – strain DRC41, OD650, 48 h, E. coli filamentation inducer project, primary screen (AID 1152).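 Also: E. coli MC1000 strain DRC41 lacking acrAB efflux pump and sulA.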 Particulars: higher = more signal, called active from +8 up or from −8 down.
Assay [2] is described as follows: probe aLefty1 binding on compound microarray – biochemical, small-molecule microarray, 635/667 nm fluorescence, primary screen (AID 1153).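 Also: score merges spot fluorescence with signal-to-noise ratio from the scanned slide images.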 The following applies: higher = more signal.
Assay [3] is described as follows: plasmodial surface anion channel blockers, osmotic lysis – cell-based, P. falciparum Indochina, OD700, 1 h, primary screen (AID 1154). Particulars: P. falciparum Indochina infected RBC osmotic lysis, higher = more signal, called active from +8 up or from −8 down.
The nature of assay [4]: plasmodial surface anion channel blockers, osmotic lysis – cell-based, P. falciparum Indochina, OD700, 2 h, primary screen (AID 1155).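 Also: lysis reports solute entry through the parasite surface anion channel PSAC.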 The following applies: P. falciparum Indochina infected erythrocytes, higher = more signal, called active from +8 up or from −8 down.
Assay [5] in a line: changes in parasitized red cell lysis, either direction – P. falciparum Indochina, OD700, 3 h, PSAC antagonist project, primary screen (AID 1156). The following applies: P. falciparum-infected erythrocytes, osmotic lysis, higher = more signal, called active from +8 up or from −8 down.
Assay [6] is described as follows: plasmodial surface anion channel blockers, osmotic lysis – cell-based, P. falciparum Indochina, OD700, 18 h, primary screen (AID 1157). The following applies: P. falciparum Indochina infected erythrocytes, osmotic lysis OD700, 18 h; higher = more signal, called active from +8 up or from −8 down.
Assay [7] is described as follows: S6 kinase pathway phospho-S6 level changes – cell-based, A549, cytoblot, luminescence, serum-stimulated, primary screen (AID 1158).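 Also: serum-stimulated A549 lung adenocarcinoma cells; signal is phosphorylated S6 detected by cytoblot immunostaining with HRP secondary.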 Particulars: 5 h, higher = more signal.
Assay [8] addresses NADPH oxidase 2 (Homo sapiens) (UniProt P04839). As to the kind of experiment: compounds shifting NOX2 Amplex Red fluorescence – cell-based, HEK293-NOX2, PMA-stimulated, NOX inhibitor project, primary screen (AID 1159). Also: test concentration not given here. The following applies: 45 min, higher = more signal, called active from +8 up or from −8 down.
Assay [9] concerns the target NADPH oxidase 4 (Homo sapiens) (UniProt Q9NPH5). As to the kind of experiment: compounds shifting NOX4 Amplex Red fluorescence – cell-based, HEK293-NOX4, tetracycline-induced, NOX inhibitor project, primary screen (AID 1160). The following applies: HEK293-NOX4, Amplex Red H2O2 fluorescence, 45 min; higher = more signal, called active from +8 up or from −8 down.
Assay [10] deals with NADPH oxidase 5 (Homo sapiens) (UniProt Q96PH1). Briefly: compounds shifting NOX5 Amplex Red fluorescence – cell-based, HEK293-NOX5, NOX inhibitor project, primary screen (AID 1161). Particulars: HEK293-NOX5, ionomycin, 45 min, higher = more signal.
The nature of assay [11]: compound effects on lung adenocarcinoma cell viability – A549, calcein-AM fluorescence, 48 h, basal, profiling panel (AID 1162). Also: test concentration not given here. Particulars: higher = more signal.
Assay [12] can be described thus: compound effects on differentiated 3T3-L1 adipocyte viability – cell-based, 3T3-L1 adipocytes, calcein-AM fluorescence, 48 h, basal, profiling panel (AID 1163). Also: test concentration not given here. Particulars: 3T3-L1 adipocytes viability, higher = more signal.
The nature of assay [13]: compound effects on hepatocellular carcinoma cell viability – HepG2, calcein-AM fluorescence, 48 h, basal, profiling panel (AID 1164). Also: test concentration not given here. The following applies: higher = more signal.
A short description of assay [14]: compound effects on multiple myeloma cell viability – MM1S, calcein-AM fluorescence, 48 h, basal, profiling panel (AID 1165).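 Also: viability of MM1S multiple myeloma cells under basal unstimulated conditions; test concentration not given here.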 Particulars: higher = more signal.
The nature of assay [15]: calcein-AM signal in unstimulated myeloma cells – cell-based, calcein-AM fluorescence, 48 h, PK04 Diversity Set, profiling panel (AID 1166).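 Also: cells grown under basal conditions without added stimulus; test concentration not given here.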 The following applies: RPMI8226 myeloma viability, higher = more signal.
Assay [16] in a line: JC-1 mitochondrial signal, unstimulated HepG2 cells – cell-based, JC-1 fluorescence, 24 h, 100 nL compound, profiling panel (AID 1167). Also: test concentration not given here. The following applies: HepG2 mitochondrial potential, higher = more signal.
Assay [17] in a line: JC-1 mitochondrial signal, unstimulated adipocytes – cell-based, JC-1 fluorescence, 3T3-L1 adipocytes, 24 h, 100 nL compound, profiling panel (AID 1168). Also: test concentration not given here. The following applies: JC-1 mitochondrial fluorescence, higher = more signal, called active from +8 up or from −8 down.
The nature of assay [18]: JC-1 mitochondrial signal, unstimulated myeloma cells – cell-based, JC-1 fluorescence, RPMI8226, 24 h, 100 nL compound, profiling panel (AID 1169). Also: test concentration not given here. The following applies: JC-1 mitochondrial potential fluorescence, higher = more signal.
A short description of assay [19]: JC-1 mitochondrial signal, unstimulated MM1S myeloma – cell-based, JC-1 fluorescence, 24 h, 100 nL compound, profiling panel (AID 1170). Also: test concentration not given here. The following applies: MM1S mitochondrial potential, higher = more signal.
The nature of assay [20]: resazurin metabolic signal in A549 cells – cell-based, resazurin fluorescence, 24 h, PK04 Diversity Set, profiling panel (AID 1171). Also: test concentration not given here. The following applies: A549 viability, higher = more signal, called active from +8 up or from −8 down.

Several values for one entry are separate records, joined by “and”; a condition that tells them apart may be missing. Equal values may be shown once. Activity calls are given as the source filed them.

Chain of NADPH oxidase 5 (Homo sapiens) (Q96PH1 whole entry, looked up): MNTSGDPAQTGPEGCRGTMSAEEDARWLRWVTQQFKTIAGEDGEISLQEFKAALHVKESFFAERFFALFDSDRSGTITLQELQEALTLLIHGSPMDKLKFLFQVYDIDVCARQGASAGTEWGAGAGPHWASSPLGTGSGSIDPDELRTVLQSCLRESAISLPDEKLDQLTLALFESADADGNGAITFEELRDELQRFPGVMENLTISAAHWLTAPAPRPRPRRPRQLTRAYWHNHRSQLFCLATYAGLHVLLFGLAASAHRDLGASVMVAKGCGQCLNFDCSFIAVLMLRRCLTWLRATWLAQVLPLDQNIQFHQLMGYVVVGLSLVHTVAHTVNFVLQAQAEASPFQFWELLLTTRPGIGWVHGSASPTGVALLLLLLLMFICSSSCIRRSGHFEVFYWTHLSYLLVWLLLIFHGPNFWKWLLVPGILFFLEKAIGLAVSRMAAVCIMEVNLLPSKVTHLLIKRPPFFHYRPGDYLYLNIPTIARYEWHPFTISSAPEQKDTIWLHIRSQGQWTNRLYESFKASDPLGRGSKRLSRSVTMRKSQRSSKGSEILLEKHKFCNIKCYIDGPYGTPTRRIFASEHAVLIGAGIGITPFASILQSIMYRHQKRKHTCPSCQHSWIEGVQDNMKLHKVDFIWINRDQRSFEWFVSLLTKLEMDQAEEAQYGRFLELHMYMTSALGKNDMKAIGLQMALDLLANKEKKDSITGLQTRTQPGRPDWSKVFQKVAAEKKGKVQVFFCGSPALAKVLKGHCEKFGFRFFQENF
Chain of NADPH oxidase 2 (Homo sapiens) (P04839 whole entry, looked up): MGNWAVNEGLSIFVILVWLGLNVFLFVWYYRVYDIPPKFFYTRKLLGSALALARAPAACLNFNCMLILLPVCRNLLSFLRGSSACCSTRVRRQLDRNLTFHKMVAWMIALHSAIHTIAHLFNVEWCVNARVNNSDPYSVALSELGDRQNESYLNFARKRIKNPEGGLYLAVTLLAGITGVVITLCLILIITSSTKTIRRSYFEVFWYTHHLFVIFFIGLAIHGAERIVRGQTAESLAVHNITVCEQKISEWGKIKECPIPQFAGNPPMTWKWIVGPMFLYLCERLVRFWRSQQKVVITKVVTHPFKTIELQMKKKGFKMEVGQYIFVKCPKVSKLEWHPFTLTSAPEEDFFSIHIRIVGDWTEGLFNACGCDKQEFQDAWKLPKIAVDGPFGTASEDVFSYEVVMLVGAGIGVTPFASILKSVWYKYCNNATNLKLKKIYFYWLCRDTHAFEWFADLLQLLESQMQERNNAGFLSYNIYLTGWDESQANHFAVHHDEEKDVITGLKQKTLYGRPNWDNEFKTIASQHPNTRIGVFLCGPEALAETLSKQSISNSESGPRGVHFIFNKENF
Chain of NADPH oxidase 4 (Homo sapiens) (Q9NPH5 whole entry, looked up): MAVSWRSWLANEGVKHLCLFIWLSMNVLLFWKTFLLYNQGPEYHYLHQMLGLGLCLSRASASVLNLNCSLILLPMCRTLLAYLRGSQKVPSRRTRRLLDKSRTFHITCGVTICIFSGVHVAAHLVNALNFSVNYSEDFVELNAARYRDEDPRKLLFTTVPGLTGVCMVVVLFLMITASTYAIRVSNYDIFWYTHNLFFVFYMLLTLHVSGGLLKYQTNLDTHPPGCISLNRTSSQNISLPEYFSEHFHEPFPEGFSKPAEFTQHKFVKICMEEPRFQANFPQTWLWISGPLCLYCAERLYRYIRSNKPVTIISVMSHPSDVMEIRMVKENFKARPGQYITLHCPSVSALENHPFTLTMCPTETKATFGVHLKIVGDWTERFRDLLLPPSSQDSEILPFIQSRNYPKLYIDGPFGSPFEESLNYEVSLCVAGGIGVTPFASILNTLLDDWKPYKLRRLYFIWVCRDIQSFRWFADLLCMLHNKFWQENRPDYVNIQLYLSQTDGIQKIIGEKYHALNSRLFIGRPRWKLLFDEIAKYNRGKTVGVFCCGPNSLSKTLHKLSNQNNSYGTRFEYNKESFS

Take `Cc1ccc(S(=O)(=O)N[C@H]2COC(=O)[C@@H](C)COC(=O)[C@H](C)NC(=O)CC=C[C@H]2C)cc1`: the z-score in assay [1] was -0.117 (inactive); in assay [3] it was -0.306 (inactive); in assay [4], 0.286 (inactive); in [5] it was 0.501 (inactive); in assay [6], 0.0584 (inactive); in assay [7], -0.177. Further, the z-score in assay [8] was -1.36 (inactive); in [9] it was 0.555 (inactive); in assay [10], 0.0658; in [11], 0.437; in assay [12], 0.0608; in [13], -0.107. Further, the z-score in assay [14] was 0.143; in assay [15], 0.0608; in assay [16] it was 0.125; in assay [17] it was 0.198 (inactive); in assay [18], -0.137; in assay [19], 0.894. For the same compound, in assay [20], the z-score was 1.57 (inactive). The composite z-score in assay [2] was -0.195.

Take `CCN1C(=O)[C@H]2[C@H]3[C@H](O)[C@H](O)CC(=NOC[C@@H](O)COCc4ccco4)[C@@H]3CC[C@H]2C1=O`: the z-score is -0.423 (inactive) and -0.268 (inactive) in assay [1]; -0.0538 (inactive) and 1.03 (inactive) in assay [3]; -0.0403 (inactive) and 0.0127 (inactive) in [4]; -0.534 (inactive) and 1.78 (inactive) in [5]; -0.21 (inactive) and 0.464 (inactive) in [6]; 0.485 and 0.312 in assay [7]. Also, the z-score in [8] was -0.535 (inactive) and 0.394 (inactive); in assay [9], -1.86 (inactive) and -0.599 (inactive); in assay [10] it was -0.844 and -0.174; in [11], 0.107 and -0.737; in [12], -0.233 and 1.1; in [13] it was -0.417 and -0.814. The z-score in assay [14] is 0.0026 and 0.228; in assay [15], -1.35 and -1.38; in assay [16], -0.48 and -0.487; in assay [17], -0.844 (inactive) and -0.925 (inactive); in assay [18], 0.0424 and 0.122; in [19] it was 0.104 and 0.0266. For the same compound, the z-score in assay [20] is -0.767 (inactive) and -1.14 (inactive). The composite z-score in [2] is -0.0877 and -0.101.

As for `C[N+](C)(C)CCCCNC(=O)[C@@H]1C[C@@H]2C(=O)N[C@@H](CCCC[N+](C)(C)C)C(=O)N2[C@@H]1c1cccc(OCCO)c1`, the z-score in assay [1] is 0.185 (inactive) and 0.394 (inactive); in assay [3] it was 1.5 (inactive) and 1.02 (inactive); in assay [4], 0.77 (inactive) and -0.108 (inactive); in assay [5], -1.61 (inactive) and -1.45 (inactive); in assay [6], 0.252 (inactive) and -0.0932 (inactive); in assay [7], -0.519 and -0.437. The z-score was -2.1 (inactive) and -1.99 (inactive) in assay [8]; -2.58 (inactive) and -1.13 (inactive) in [9]; -1.28 and -0.837 in assay [10]; 0.901 and 1.05 in assay [11]; 0.462 and -0.276 in assay [12]; -0.517 and 0.473 in assay [13]. Further, the z-score was -0.531 and -0.212 in [14]; -0.719 and -0.495 in assay [15]; 0.0138 and 1.44 in [16]; -0.393 (inactive) and 0.547 (inactive) in [17]; 0.352 and -0.897 in [18]; -0.218 and 0.26 in assay [19]. For the same compound, the z-score in assay [20] was -0.375 (inactive) and -0.0246 (inactive). Besides, the composite z-score in [2] was -0.144 and 0.167.

With `C=CCN(CCCC)C(=O)C1N(C(C)(C)CO)C(=O)C2C(C(=O)O)C3C=CC21O3` (stereo not given), the z-score is -0.2 (inactive) and -0.302 (inactive) in [1]; 0.109 (inactive) and 0.0708 (inactive) in assay [3]; 0.134 (inactive) and 0.354 (inactive) in assay [4]; -0.724 (inactive) and -1.27 (inactive) in assay [5]; 0.0135 (inactive) and -0.109 (inactive) in assay [6]; 0.301 and -0.335 in assay [7]. The z-score in [8] is 0.209 (inactive) and 0.495 (inactive); in assay [9], 0.0887 (inactive) and -0.0844 (inactive); in assay [10] it was 0.616 and 0.0892; in assay [11], -0.77 and -0.624; in assay [12] it was 0.75 and 0.349; in assay [13], 0.0674 and -0.857. Besides, the z-score was 1.09 and -0.12 in [14]; -0.539 and 0.144 in assay [15]; -0.553 and -0.548 in [16]; -0.134 (inactive) and 0.142 (inactive) in [17]; 0.354 and 0.826 in assay [18]; -0.283 and -0.384 in [19]. Further, in assay [20], the z-score was 0.289 (inactive) and -0.11 (inactive). Further, the composite z-score in assay [2] was -0.255 and -0.488.

As to `C=CC[C@@H](O)c1ccc(O)c2ccccc12`, the z-score in [1] is 1.07 (inactive) and -0.266 (inactive); in [3], 0.964 (inactive) and 0.883 (inactive); in [4] it was 0.263 (inactive) and 0.49 (inactive); in [5], -0.379 (inactive) and -0.519 (inactive); in assay [6], 0.131 (inactive) and 0.548 (inactive); in [7], -0.241 and 0.206. Also, the z-score in assay [8] was -5.68 (inactive) and -5.98 (inactive); in assay [9], -1.28 (inactive) and -1.66 (inactive); in assay [10], 1.61 and 0.954; in assay [11] it was 0.292 and 0.405; in assay [12] it was -0.0851 and -0.0172; in assay [13], 0.23 and -0.354. For the same compound, the z-score was -2.77 and -2.68 in assay [14]; -3.06 and -4.28 in assay [15]; -2.14 and -2.66 in assay [16]; 0.0544 (inactive) and -0.0565 (inactive) in assay [17]; -0.887 and -0.994 in assay [18]; -1.63 and -1.56 in assay [19]. For the same compound, in assay [20], the z-score is -0.308 (inactive) and -0.572 (inactive). Moreover, the composite z-score in assay [2] was 0.113 and 0.176.

Consider `COC(=O)C1=C(C)N(Cc2ccccc2)C2=C3C(=O)N(c4ccccc4)C(=O)[C@@H]3[C@@](O)(C(=O)OC)C(=O)N2[C@@H]1c1ccccc1`, for which the z-score in assay [1] is 0.417 (inactive) and 0.339 (inactive); in assay [3] it was 0.518 (inactive) and 0.516 (inactive); in [4] it was 0.372 (inactive) and -0.427 (inactive); in assay [5], 0.509 (inactive) and 0.736 (inactive); in assay [6], 0.54 (inactive) and -0.962 (inactive); in assay [7], -0.528 and 1.43. In addition, the z-score in [8] is -0.0787 (inactive) and 0.333 (inactive); in assay [9], -0.0918 (inactive) and 0.833 (inactive); in assay [10] it was -0.244 and 0.251; in assay [11], 1.52 and 2.18; in assay [12] it was 0.0671 and 1.01; in assay [13], 0.286 and -0.126. Further, the z-score is -0.532 and 0.354 in assay [14]; 0.585 and 1.26 in assay [15]; 0.889 and 1.68 in assay [16]; 0.143 (inactive) and 1.26 (inactive) in assay [17]; -0.87 and -0.111 in assay [18]; 0.702 and 0.136 in assay [19]. For the same compound, the z-score in assay [20] was 0.497 (inactive) and 0.767 (inactive). Also, in assay [2], the composite z-score was 0.0752 and -0.0984.
